Experimental findings from PubChem BioAssay (NCI) are described below.

About 79,000 compounds went through this panel and 15% of them were active in at least one assay; those are over-represented in the sample as a whole. Values without a mark were called inactive. Activity calls are given as the source filed them. Rule as the data show it: active = growth inhibition above about 70%; inactive = the rest.

The nature of experiment [1]: NCI Yeast Anticancer Drug Screen. Data for the rad50 strain (AID 155).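 Also: 0% = growth of vehicle-only cultures of the same strain.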 The note with it: S. cerevisiae rad50 strain growth inhibition; at 50.0 µM; hits give high values. Put shortly: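 Relative growth inhibition (compound vs vehicle) was measured in yeast with a defined repair-gene alteration.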
The nature of experiment [2]: NCI Yeast Anticancer Drug Screen. Data for the mec2-1 strain (AID 157). The note with it: S. cerevisiae mec2-1 strain, at 50.0 µM, hits give high values. Summed up:
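Vehicle-treated cultures served as reference for growth inhibition of compound-exposed mec2-1 yeast.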

Experiment [3] in a line: NCI Yeast Anticancer Drug Screen. Data for the sgs1 mgt1 strain (AID 161).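 Also: 0% = growth of cultures given vehicle only.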 The note with it: S. cerevisiae sgs1 mgt1 strain, at 50.0 µM, hits give high values. Put shortly: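 Inhibition of yeast growth, normalised to vehicle-treated controls, is reported for a strain bearing genetic alterations in DNA damage repair.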
The nature of experiment [4]: NCI Yeast Anticancer Drug Screen. Data for the cln2 rad14 strain (AID 165).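 Also: 0% = growth equal to vehicle treated cultures.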 The note with it: S. cerevisiae cln2 rad14 strain, at 50.0 µM, hits give high values. Put shortly: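 Each compound was tested on cln2 rad14 yeast. Inhibition of growth was calculated against vehicle-exposed controls.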
Experiment [5] is described as follows: NCI Yeast Anticancer Drug Screen. Data for the bub3 strain (AID 167). The note with it: S. cerevisiae bub3 mutant strain, at 50.0 µM, hits give high values. Put shortly: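 Screening used yeast with an engineered genetic alteration affecting cell cycle control. Compound-exposed cultures were compared with vehicle cultures, and reduced growth was taken as inhibition.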

A short description of experiment [6]: NCI Yeast Anticancer Drug Screen. Data for the mlh1 rad18 strain (AID 175). The note with it: S. cerevisiae mlh1 rad18 strain growth inhibition; at 50.0 µM; hits give high values. Put shortly:
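Vehicle-treated cultures served as the reference for growth inhibition in a yeast strain carrying DNA damage repair alterations exposed to each compound.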

With `COc1ccc(C(C#N)N2CCCCC2)cc1` (stereo not drawn), the growth inhibition in experiment [1] is 21.6%; in experiment [2], -6.25%; in experiment [3] it was -13.5%; in experiment [4] it was 22.1%; in experiment [5], 7.05%; in experiment [6] it was 0.4%.
As for `CCCOC(=O)NC(C)C(=O)NC(CCC(=O)NC(CCCC(N)C(=O)O)C(=O)NC(C)C(=O)O)C(=O)O` (stereo not drawn), the growth inhibition is -20.8% in experiment [1]; -19.9% in experiment [2]; -37.6% in experiment [3]; -9.25% in experiment [4]; 21.6% in experiment [5]; -10.8% in experiment [6].
With `N#C/C(=C\c1cccs1)C(N)=S`, the growth inhibition is 6.85% in experiment [1]; -18.6% in experiment [2]; -6.45% in experiment [3]; -31.2% in experiment [4]; -9.1% in experiment [5]; 1.65% in experiment [6].
In the case of `CC(C)CC1NC(=O)OC1=O` (stereo not drawn), the growth inhibition in experiment [1] was 6.7%; in experiment [2] it was 0.9%; in experiment [3], -9.7%; in experiment [4], -17.6%; in experiment [5], 1.25%; in experiment [6], 0.35%.
`NC(=O)C(=O)c1cc(Cl)c(Cl)c(Cl)c1Cl`: the growth inhibition is -12.3% in experiment [1]; -13.5% in experiment [2]; 12.4% in experiment [3]; -9% in experiment [4]; -5.15% in experiment [5]; -4.15% in experiment [6].
As to `COc1cc(-c2cc(-c3cc([N+](=O)[O-])c(/C=N/NC(=O)c4ccncc4)o3)ccc2OC)ccc1C`, the growth inhibition in experiment [1] is 17.5%; in experiment [2], 8.2%; in experiment [3] it was -8.1%; in experiment [4], 26.9%; in experiment [5] it was 11.2%; in experiment [6], 8.3%.
With `COC(=O)[C@@H](CO)NC(=O)OC(C)(C)C`, the growth inhibition is -27.6% in experiment [1]; -15% in experiment [2]; -24.1% in experiment [3]; 21.6% in experiment [4]; 9.4% in experiment [5]; -12.8% in experiment [6].
As to `O=C(O)c1ccc(C(=O)c2ccccc2C(=O)O)cc1C(=O)O`, the growth inhibition in experiment [1] was -8.75%; in experiment [2], 5%; in experiment [3] it was -44%; in experiment [4], 43.3%; in experiment [5], -23.1%; in experiment [6], -24.8%.
Turning to `O=C1c2cc(Br)ccc2-c2ccc(Br)c3cccc1c23`, the growth inhibition in experiment [1] is -10.6%; in experiment [2], -20.8%; in experiment [3], -6.1%; in experiment [4], 10.3%; in experiment [5] it was -1.05%; in experiment [6] it was -20.3%.
As to `CC(C)C(N)=O`, the growth inhibition in experiment [1] is 5.1%; in experiment [2], -0.1%; in experiment [3], -7.15%; in experiment [4], -3%; in experiment [5], 12.1%; in experiment [6], -9.25%.
For the compound `CC(=O)Nc1ccc2c(c1)C(P(=O)(OC(C)C)OC(C)C)c1ccccc1-2` (stereo not drawn), the growth inhibition in experiment [1] is 6%; in experiment [2], 19.6%; in experiment [3], 18.1%; in experiment [4] it was -1.4%; in experiment [5] it was 34.4%; in experiment [6], -2.8%.
As for `c1ccc2c(c1)ccc1c2ccc2c1cc1ccccn12`, the growth inhibition in experiment [1] was -4.2%; in experiment [2], 7.45%; in experiment [3], -13.2%; in experiment [4] it was -14.7%; in experiment [5], -20.3%; in experiment [6] it was 0.8%.
For the compound `Cc1ccc(CN(C)N=Nc2ccc(C#N)cc2)cc1`, the growth inhibition in experiment [1] was 2.55%; in experiment [2], 34.2%; in experiment [3] it was 45.6%; in experiment [4], 12.1%; in experiment [5], 65.3%; in experiment [6], 6.7%.
For `CC#CC(C)(C)N(C)C`, the growth inhibition in experiment [1] is -16.6%; in experiment [2], -8.45%; in experiment [3], -8.75%; in experiment [4] it was -21.4%; in experiment [5] it was 12.8%; in experiment [6], 14.1%.
In the case of `COc1cc(/C=C\C(=O)c2cccc([N+](=O)[O-])c2)cc(OC)c1OC`, the growth inhibition in experiment [1] was 20.4%; in experiment [2], 30.1%; in experiment [3], 13.9%; in experiment [4], 12.5%; in experiment [5], 29.1%; in experiment [6], 20.7%.
Regarding `CC[N+](C)(CC)CCNc1cc2c(c3c(=O)c4ccccc4sc13)CCCC2`, the growth inhibition in experiment [1] was 99.2% (active); in experiment [2], 99.7% (active); in experiment [3], 99.1% (active); in experiment [4], 99.2% (active); in experiment [5], 99% (active); in experiment [6], 99% (active).
`Cc1ncc(CO)c(CN)c1O`: the growth inhibition in experiment [1] is -0.55%; in experiment [2], -21.4%; in experiment [3] it was -38%; in experiment [4], -23.4%; in experiment [5] it was -28.4%; in experiment [6] it was -1.75%.
`N#C/C(=N\NC(=O)c1cccc(C(=O)N/N=C(\C#N)c2ccccc2Cl)n1)c1ccccc1Cl`: the growth inhibition in experiment [1] is -0.95%; in experiment [2], -10.9%; in experiment [3], -5.1%; in experiment [4] it was -14.6%; in experiment [5], -1.85%; in experiment [6] it was 4.2%.
For the compound `CCCOC(=O)c1c(C)c(C)cc(C)c1C`, the growth inhibition in experiment [1] is 5.9%; in experiment [2] it was 1.75%; in experiment [3] it was 14.6%; in experiment [4], 11.8%; in experiment [5] it was -1.3%; in experiment [6], -12.3%.
In the case of `Nc1cccc(C(CC(=O)O)CC(=O)O)c1`, the growth inhibition in experiment [1] is 14.8%; in experiment [2], 10.9%; in experiment [3], 13%; in experiment [4] it was 16.7%; in experiment [5], -1.5%; in experiment [6], 15.8%.
With `CC(CCc1cccc2ccccc12)C(=O)O` (stereo not drawn), the growth inhibition in experiment [1] is 29.6%; in experiment [2], 30.4%; in experiment [3], 28.9%; in experiment [4], 26.1%; in experiment [5] it was 30.3%; in experiment [6], 43.3%.
As for `O=C(O)c1cc2oc3ccccc3c2cc1O`, the growth inhibition in experiment [1] was 2.4%; in experiment [2], -7.5%; in experiment [3], 18.6%; in experiment [4], 4.4%; in experiment [5], 2.4%; in experiment [6] it was 23.3%.
For the compound `O=C1CSC(c2cccc(Cl)c2)N1N1C(=O)CSC1c1cccc(Cl)c1` (stereo not drawn), the growth inhibition in experiment [1] is 6.3%; in experiment [2], 19.4%; in experiment [3], -7.15%; in experiment [4] it was -0.6%; in experiment [5], 2.05%; in experiment [6], 13.4%.
Take `O=C1C(=O)N(C23CC4CC(CC(C4)C2)C3)C(=S)N1c1ccccc1`: the growth inhibition is -9.7% in experiment [1]; -20.6% in experiment [2]; -44.2% in experiment [3]; -26% in experiment [4]; -24.7% in experiment [5]; -27.2% in experiment [6].
Turning to `N#Cc1nnn2c1nc(N)c1c(Cl)cccc12`, the growth inhibition in experiment [1] is 0.75%; in experiment [2], -17.1%; in experiment [3] it was -4.6%; in experiment [4], -0.05%; in experiment [5], -11.8%; in experiment [6], -8.35%.
As for `Cc1ccc(-c2oc(-c3ccc(C)cc3)c3cc(C)c(C)cc23)cc1`, the growth inhibition in experiment [1] is 4.8%; in experiment [2], 13.5%; in experiment [3] it was -6.7%; in experiment [4], 8.5%; in experiment [5] it was -8.6%; in experiment [6], -4.6%.
For `CCC(=O)Oc1ccc(C(OC(=O)CC)OC(=O)CC)cc1OC`, the growth inhibition in experiment [1] was -9.1%; in experiment [2], -9.1%; in experiment [3], 11.8%; in experiment [4] it was -20.2%; in experiment [5] it was 9.45%; in experiment [6] it was 8.05%.
As for `COC(=O)C1CCC2C3CCCCC3CCC2C1(C)C(=O)OC` (stereo not drawn), the growth inhibition in experiment [1] was -7.6%; in experiment [2] it was 2%; in experiment [3] it was -4.55%; in experiment [4] it was -28.4%; in experiment [5] it was 5.7%; in experiment [6] it was 2.05%.
Regarding `COc1ccc2c(c1)c1cc(OC)ccc1n2CCCCOc1ccc(-c2c3ccccc3c(-c3ccc(OCCCCn4c5ccc(OC)cc5c5cc(OC)ccc54)cc3)c3ccccc23)cc1`, the growth inhibition in experiment [1] is 29.1%; in experiment [2] it was 1.85%; in experiment [3], -1.1%; in experiment [4], 23.9%; in experiment [5] it was 7.9%; in experiment [6] it was 29.6%.
For the compound `O=C(Nc1ccc(F)c([N+](=O)[O-])c1)Nc1ccccc1C(F)(F)F`, the growth inhibition in experiment [1] is 3.95%; in experiment [2], 29.6%; in experiment [3], 33.8%; in experiment [4], -3.5%; in experiment [5], 31.3%; in experiment [6], 25.8%.
With `COc1cc(CCC(=O)NS(=O)(=O)c2ccccc2)cc(OC)c1OC`, the growth inhibition in experiment [1] is 4.2%; in experiment [2], 1.9%; in experiment [3] it was -6.75%; in experiment [4] it was -2.85%; in experiment [5], -3.85%; in experiment [6], 10.2%.
As for `CNNCCCC(=O)NC(C)C`, the growth inhibition in experiment [1] is -5.7%; in experiment [2], 6.65%; in experiment [3], 9.25%; in experiment [4] it was 2.75%; in experiment [5], 7.8%; in experiment [6], 7.85%.
`CC(NC(=O)N(C)C)NC(=O)N(C)C`: the growth inhibition in experiment [1] was -17.9%; in experiment [2], -22.3%; in experiment [3], -5.15%; in experiment [4] it was -5.85%; in experiment [5], -0.9%; in experiment [6], -4.95%.
For the compound `CCN(Cc1ccc(S(=O)(=O)O)cc1)c1cccc(S(=O)(=O)O)c1`, the growth inhibition was 14.1% in experiment [1]; 26.4% in experiment [2]; 18.4% in experiment [3]; -20.9% in experiment [4]; -18.2% in experiment [5]; 9.35% in experiment [6].
In the case of `CCOC(=O)C[n+]1ccc(C(=O)OCC)cc1`, the growth inhibition was -7.1% in experiment [1]; -15.2% in experiment [2]; 0.05% in experiment [3]; 2.3% in experiment [4]; 11.1% in experiment [5]; 3.5% in experiment [6].
For `CCOC(=O)/C=C/c1ccccn1`, the growth inhibition is -15.3% in experiment [1]; -9.5% in experiment [2]; -35.5% in experiment [3]; 11.9% in experiment [4]; -12.8% in experiment [5]; -25.6% in experiment [6].
Consider `COc1ccc(NC(=O)CC(=O)N/N=C/c2ccc(N(CCC#N)S(=O)(=O)c3ccccc3)cc2)cc1`, for which the growth inhibition in experiment [1] is -35.5%; in experiment [2], -11.8%; in experiment [3], -29.5%; in experiment [4], 8.15%; in experiment [5], -11.2%; in experiment [6] it was -2.75%.
As to `O=C1Nc2ccccc2C1=O`, the growth inhibition in experiment [1] was -0.85%; in experiment [2], 11.4%; in experiment [3], -31.8%; in experiment [4] it was -22.5%; in experiment [5] it was -12.3%; in experiment [6], -50%.
